The list is not random: actives were taken first. Their share in the collection is about 3.6%.
pS6 MEF inh = mTORC1 pathway inhibition measured by phospho-rpS6; Tsc2-/- p53-/- MEF, phospho-rpS6 immunofluorescence/PI, 24 h; AID 493208; Potency, µM (titrated, usually from 38.3 µM), for the others: at the highest dose activity change, negative = inhibition, actives largely listed as inhibitors; 44,000 compounds, 0.78% hits;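 note: plate controls were DMSO for no effect and rapamycin for full effect; nearly all actives have a fitted effect of over 50% in size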
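Plate MEFs (Tsc2-/-, p53-/-, empty vector) in DMEM/10% FBS; after 24 h add compound, incubate 24 h at 37 degree Celsius; fix in PFA/TX-100, block, stain phospho-rpS6 and 10 uM PI; scan at 488 nm; report % positive cells.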
OvCa metastasis = inhibitors of ovarian cancer cell adhesion and invasion in omental model; Potency, µM (top dose mostly 45.8 µM), inactives show at the top dose activity change, negative = inhibition, most hits filed as inhibitors; AID 1963576; SKOV3ip1-GFP adhesion/invasion on 3D omental model, fluorescence; 46,000 compounds, 0.1% hits;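 note: plate controls were DMSO wells for no effect and tomatine positive control wells for full effect; nearly all actives have a fitted effect of over 65% in size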
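Adhesion/invasion was scored as fixed GFP-labeled SKOV3ip1 cell counts (488/509 nm), normalized to DMSO and tomatine controls. Cancer cells in serum-free medium, with four compound doses (0.36-46 umol/L), sat 2 hr at RT then 16 hr at 37 C on a 48 hr fibroblast/mesothelial/ECM culture.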
S16 viability = toxic to S16 Pmp22-F2sN Schwann cells | S16 Pmp22-F2sN Schwann cells viability, CellTiter-Glo, 24 h | Potency, µM (titrated, usually from 57.5 µM), without a hit: at the top dose activity change, negative = cytotoxicity, actives largely listed as cytotoxic | 43,000 compounds, 0.48% hits | AID 1508642; note: % is set by controls: 0 for no effect and ±100 for the full control effect; nearly all actives have a fitted effect of over 65% in size
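Viability was measured by CellTiter-Glo luminescence (15 min, room temperature). This followed 24 h at 37 °C of compound exposure (23 nL pin transfer) in S16 Pmp22-F2sN Schwann cells, 500-1,000 per well.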
HTT-AS promoter = HTT-AS promoter activation. HEK293 HTT-AS promoter firefly luciferase reporter, 24 h; response scale: percent change from vehicle, -100% = no light. Potency, µM (series often up to 57.5 µM), for inactives: at the highest dose activity change, positive = activation, usual class: activators. 48,000 compounds, 0.24% hits. AID 1508624; note: nearly all actives have a fitted effect of over 55% in size
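HEK293 cells carrying firefly luciferase reporters were seeded at 2,500 per well in Opti-MEM and cultured for 24 h. They were then treated with compounds at up to 57.5 uM final for 24 h at 37 degrees C before Dual-Glo luminescence readout.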
PMP22 txn prim = PMP22 gene transcription modulation; S16 Pmp22-F2sN Schwann cells (luciferase reporters placed in the Pmp22 gene), FLuc/NLuc coincidence luminescence, 24 h; Potency, µM (series often up to 57.5 µM), for the others: at the top dose activity change, negative = inhibition, most hits filed as inhibitors; 43,000 compounds, 2% hits; active = clear falling dose curves in both reporters; inconclusive = both reporters move, but less clearly or upward; inactive = either reporter flat; the % is the NLuc reporter signal; note: % is set by controls: 0 for no effect and ±100 for the full control effect
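Schwann cells carrying the coincidence reporter were exposed to library compounds for 24 h at 37C, then lysed and read for FLuc and, after quenching, NLuc luminescence on a CCD imager.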
HTT promoter inh = HTT promoter inhibition; HEK293 HTT promoter firefly luciferase reporter, 24 h; Potency, µM (titrated, usually from 57.5 µM), for inactives: at the top dose activity change, negative = inhibition, usual class: inhibitors; 48,000 compounds, 0.93% hits; note: nearly all actives have a fitted effect of over 50% in size
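Quantitative HTS used concentration series of up to 57.5 uM final on HEK293 luciferase reporter cells, 24 h at 37 degrees C. Readout was Dual-Glo firefly luminescence.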
Active calls of the source: *; i = inactive; ? = inconclusive; . = no result shown; ! = a repeat was not active; [ ] = remark or other dose. Unless noted, calls come from the whole dose curve; as a rule, active = well fitted curve in the direction sought with a large enough effect; inconclusive = small, poorly fitted or top-dose-only effect, or another doubt; inactive = no such curve, though single readings can be large; an effect the other way counts as inactive or inconclusive. Potency is the fitted concentration of half-maximal effect.

SMILES | pS6 MEF inh | OvCa metastasis | S16 viability | HTT-AS promoter | PMP22 txn prim | HTT promoter inh
c1ccc2c(Oc3nc(Nc4ccc(N5CCOCC5)cc4)c4ncn(C5CCCCC5)c4n3)cccc2c1 | . | -11.3% | . | -10.2% | . | 0.1%
CCN1CCC(n2cc(CNc3cc(Cl)c4ncc(C#N)c(Nc5ccc(F)c(Cl)c5)c4c3)nn2)CC1 | . | -1.5% | . | -2.0% | . | 6.9%
COc1ccc2[nH]cc(CCN=C(NC(=O)c3ccccc3C)Nc3nc(C)cc(C)n3)c2c1 | 1.2% | 6.0% | -4.3% | 8.8% | ? | -12.1%
CC[C@@H](C)[C@H](NC(=O)[C@H](CC1CCCCC1)NC(=O)c1ccno1)C(=O)N1CCC2(CCc3ccccc32)CC1 | . | -31.7% | . | -20.7% | . | -9.0%
Cc1ccc2cc(CN(C(=O)c3cccc(Cl)c3)c3ccccc3)c(=O)[nH]c2c1 | -6.9% | 0.4% | 0.6% | 2.3% | -7.0% | -19.4%
CSc1ccc(CNC(=O)C2CCCN(S(=O)(=O)N(C)c3ccc(F)cc3)C2)cc1 (centres undefined) | 1.0% | -3.5% | -0.3% | -65.1% | -33.4% | 22.4µM*
COc1ccc(-c2cn3nc(SCC(=O)Nc4ccccc4F)ccc3n2)cc1 | 6.2% | ? | 4.0% | -91.8% | 5.7% | 3.98µM*
CC(=O)c1ccc(NC(=O)CCOc2ccccc2)cc1 | -5.5% | -8.9% | ? | ? | -2.5% | 46.5%
Cc1oc2ccc(O)c(CN3CCCC(C)C3)c2c1C(=O)Nc1ccccc1 (centres undefined) | 14.7µM* | 2.7% | -3.5% | -17.6% | -19.0% | -9.7%
CCN1CCN(c2cc(C)c3cc(NC(=O)/C=C/c4ccc(C)cc4)ccc3n2)CC1 | 18.5µM* | ? | ? | 5.0% | ? | -9.2%
O=C(Cn1c(=O)c2ccccc2n(CC(=O)Nc2ccc(Cl)cc2)c1=O)NCCc1ccccc1 | 16.5µM* | -12.7% | -21.3% | -34.3% | -5.2% | ?
CCCCNc1oc(-c2ccc(COc3ccccc3C)o2)nc1C#N | ? | -48.0% | -21.8% | -18.3% | -12.1% | ?
Cc1cccc(NC(=O)Cn2c(=O)oc3cc(S(=O)(=O)N4CCCCCC4)ccc32)c1 | 1.1% | -25.4% | ? | -50.4% | ? | 10µM*
C=CCc1c(C)nc2nc(SCC(=O)Nc3ccc(C)c(C)c3)nn2c1C | 10.4µM* | -23.3% | ? | -26.0% | ? | -10.8%
CC(C)c1c(C(=O)Nc2ccccc2)c(-c2ccccc2)c(-c2ccc(F)cc2)n1CC[C@H](O)C[C@@H](O)CC(=O)O | . | -19.4% | . | -12.9% | . | 6.0%
CCOC(=O)c1c(-c2ccccc2)csc1NC(=O)c1nc(S(=O)(=O)CC)ncc1Cl | ? | ? | 11.2µM* | -87.9% | 4.5µM* | ?
COc1ccccc1N1CCN(C(CNC(=O)C(=O)NCCc2ccccc2)c2cccnc2)CC1 (centres undefined) | 2.9% | 0.9% | ? | -57.4% | ? | 7.08µM*
O=C(Nc1ccc(C(F)(F)F)cc1)c1cc(S(=O)(=O)NC2CCCCCC2)ccc1F | ? | ? | ? | -74.7% | ? | 28.2µM*
COc1ccc(C(=O)NC(c2ccccc2Cl)c2cc(Cl)c3cccnc3c2O)cc1 (centres undefined) | ? | -29.0% | 3.16µM* | -40.6% | ? | 8.91µM*
COc1ccccc1NC(=O)c1nc(SCc2ccc(F)cc2)ncc1Cl | 0.0% | -6.2% | 11.1% | -2.6% | -26.7% | -6.6%
Cc1nc(-c2ccc(OCC(C)C)c(C#N)c2)sc1C(=O)O | . | -5.5% | . | -81.4% | . | 5.01µM*!
Cc1nc(-c2cccc(NC(=O)Nc3ccc([N+](=O)[O-])cc3)c2)no1 | ? | i | 28.2µM* | -60.2% | ? | ?
CC(=O)OCC(=O)[C@@]12N=C(C)O[C@H]1C[C@H]1[C@@H]3CCC4=CC(=O)C=C[C@]4(C)[C@@H]3[C@@H](O)C[C@@]12C | . | 17.1% | . | -93.3% | . | ?
COc1ccc(NC(=O)CSc2nc3ccccc3nc2N2CCCCC2)cc1 | -0.5% | 4.1% | 19.9% | -25.1% | -18.7% | -10.8%
COc1ccc(OCc2ccc(-c3nc(C#N)c(NCc4ccccc4)o3)o2)cc1 | -0.1% | -6.9% | -14.9% | 6.1% | -37.6% | 24.3%
SMILES | pS6 MEF inh | OvCa metastasis | S16 viability | HTT-AS promoter | PMP22 txn prim | HTT promoter inh
COc1cc(NS(=O)(=O)c2ccc(-c3cc(C)no3)cc2)cc(OC)c1 | ? | -9.5% | ? | -86.8% | 3.35µM* | 1.78µM*
CCCCCCCCc1ccc(CCC(N)(CO)CO)cc1 | . | -22.4% | . | -16.4% | . | -10.7%
Oc1c(C(Nc2ccccn2)c2ccccc2F)ccc2cccnc12 (centres undefined) | ? | 0.8% | 2µM* | -30.4% | ? | ?
CCOC(=O)c1cnc2ccc(C)cc2c1Nc1ccc(N(CC)CC)cc1 | ? | -26.4% | ? | -80.8% | ? | 25.1µM*
N=c1n(CCN2CCCCC2)c2ccccc2n1CC(O)COc1ccccc1 (centres undefined) | . | ? | -20.7% | -50.4% | ? | ?
CC=C1NC(=O)[C@H]2CSSCCC=C[C@H](CC(=O)N[C@H](C(C)C)C(=O)N2)OC(=O)[C@H](C(C)C)NC1=O | . | -15.5% | . | ? | . | 19.8%
c1cc(OCCN2CCCCC2)cc(-c2n[nH]c3ccc(-c4ncn[nH]4)cc23)c1 | . | 30.2% | . | -21.0% | . | -24.6%
COc1cc(C(=O)NC(c2ccccc2Cl)c2cc(Cl)c3cccnc3c2O)cc(OC)c1OC (centres undefined) | -20.3% | i | ? | -58.8% | 4.39µM* | ?
COc1ccc(NCc2cccn2-c2nnc(N3CCCCCC3)s2)cc1 | -14.0% | -26.0% | 6.6% | -65.5% | -19.0% | ?
CCOc1ccccc1CC1C(=O)Nc2ccc(Br)cc21 (centres undefined) | ? | ? | ? | -61.0% | ? | 17.8µM*
COc1ccc(-c2nn(C)c3sc(C(=O)Nc4cccc(F)c4)cc23)cc1OC | ? | -34.6% | 14.1µM* | -25.8% | ? | ?

From PubChem BioAssay
